A selection: hits, their analogues and other compounds. The true share with any hit is near 1.6%.
WNV NS2B-NS3 inh = inhibitors of WNV NS2B-NS3 protease, primary screen, biochemical, fluorogenic substrate; Genome polyprotein (West Nile virus), P06935; fluorogenic substrate Ex360/Em465; hits give low values; z-score (test concentration not listed); AID 577, 2007; 65,000 compounds, 0.18% hits; in the data active = z-score below about -3
PKA inh = inhibitors of human PKA kinase activity, primary screen, biochemical, ATP-depletion luminescence, Kemptide substrate. PKA Kemptide phosphorylation, Kinase-Glo ATP luminescence. 65,000 compounds, 0.1% hits. AID 524, 2006. inhibition, % at 6 µM;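 active = inhibition above the screen-wide mean inhibition plus 3 SD, cut at about 21% in these data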
ROCK2 blocker = inhibitors of human ROCK2 kinase, primary screen, biochemical, high-throughput, luminescence | purified ROCK2, Kinase-Glo ATP depletion luminescence | inhibition, % at 6 µM | AID 604, 2007 | 60,000 compounds, 0.35% hits | Rho-associated protein kinase 2 (Homo sapiens), O75116;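 active = inhibition above the screen-wide mean inhibition plus 3 SD, cut at about 18% in these data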;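 also: plate controls were DMSO wells for no effect and Y-27632 control wells after no-enzyme background subtraction for full effect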
SKBR3 24h inh = SK-BR-3 proliferation inhibitors, primary screen, cell-based, human, 24 h; SK-BR-3 viability, CellTiter-Glo ATP luminescence; hits give low values; viability, % at 10 µM; 41,000 compounds, 0.47% hits; AID 847, 2007;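 active = viability at or below the median of all test compounds minus 3 SD, in both replicates if run twice, cut at about 45% in these data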;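 also: 100% = median untreated cell wells and 0% = median positive control drug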
Hsp90 block = tumor Hsp90 inhibitors, primary screen, cell lysate, fluorescence polarization, NCI-N417 lysate; Heat shock protein HSP 90-alpha (Homo sapiens), P07900; Cy3B-geldanamycin FP displacement; inhibition, % at 30 µM; 64,000 compounds, 0.35% hits;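 active = inhibition above 50%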;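 also: 0% = tracer plus lysate wells and 100% = tracer alone without lysate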
Her2 expr inh = inhibitors of Her2 protein expression, primary screen, SKBR-3 cells, AlphaScreen, 66K library. Receptor tyrosine-protein kinase erbB-2 (Homo sapiens), P04626. SKBR-3 HER2 protein level, 18-24 h; hits give low values. HER2 level % of control, % at 10 µM. 65,000 compounds, 0.69% hits;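 active = HER2 level under 5% of the carrier-only control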;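 also: 100% = DMSO carrier and 0% = 500 nM PU-H71 HSP90 inhibitor; lower value means stronger loss of Her2 protein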
Target sequence (P04626 whole entry, looked up): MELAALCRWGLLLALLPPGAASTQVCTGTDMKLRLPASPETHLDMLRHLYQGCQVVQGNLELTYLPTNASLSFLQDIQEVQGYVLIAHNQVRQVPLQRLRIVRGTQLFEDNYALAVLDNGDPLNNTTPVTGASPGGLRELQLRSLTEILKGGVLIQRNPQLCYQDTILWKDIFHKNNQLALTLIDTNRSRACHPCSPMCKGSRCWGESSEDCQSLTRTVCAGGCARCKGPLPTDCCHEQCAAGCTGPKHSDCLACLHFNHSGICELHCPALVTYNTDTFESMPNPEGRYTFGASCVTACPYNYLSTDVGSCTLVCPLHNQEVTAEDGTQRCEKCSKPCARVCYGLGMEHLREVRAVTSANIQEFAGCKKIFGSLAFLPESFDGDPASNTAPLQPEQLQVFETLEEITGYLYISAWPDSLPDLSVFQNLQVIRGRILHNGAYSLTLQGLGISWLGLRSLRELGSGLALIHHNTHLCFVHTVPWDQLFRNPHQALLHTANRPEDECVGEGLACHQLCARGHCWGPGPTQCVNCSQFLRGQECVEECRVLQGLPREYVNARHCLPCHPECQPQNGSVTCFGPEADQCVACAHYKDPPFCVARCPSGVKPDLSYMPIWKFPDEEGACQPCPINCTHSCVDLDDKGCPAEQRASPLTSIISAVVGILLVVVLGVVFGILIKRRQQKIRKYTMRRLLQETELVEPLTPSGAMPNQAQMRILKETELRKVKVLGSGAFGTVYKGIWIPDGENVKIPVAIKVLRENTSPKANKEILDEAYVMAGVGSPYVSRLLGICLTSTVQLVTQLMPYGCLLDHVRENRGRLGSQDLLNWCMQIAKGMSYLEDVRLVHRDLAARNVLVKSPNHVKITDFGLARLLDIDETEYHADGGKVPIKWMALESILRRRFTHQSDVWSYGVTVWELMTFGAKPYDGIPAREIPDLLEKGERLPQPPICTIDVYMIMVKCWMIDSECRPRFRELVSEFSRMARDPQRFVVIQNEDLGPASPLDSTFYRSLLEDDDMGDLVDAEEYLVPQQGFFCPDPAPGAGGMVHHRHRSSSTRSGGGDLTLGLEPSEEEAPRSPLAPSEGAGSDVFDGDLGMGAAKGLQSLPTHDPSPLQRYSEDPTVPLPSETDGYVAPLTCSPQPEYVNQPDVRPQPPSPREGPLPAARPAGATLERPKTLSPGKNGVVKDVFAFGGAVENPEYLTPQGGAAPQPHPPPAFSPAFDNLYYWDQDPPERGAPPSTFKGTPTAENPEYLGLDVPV
Numbers without * were called inactive; ? = inconclusive; . = not tested or not shown.

SMILES	WNV NS2B-NS3 inh	PKA inh	ROCK2 blocker	SKBR3 24h inh	Hsp90 block	Her2 expr inh
CNC(=O)c1nnc(Cc2ccc(F)cc2)o1	-3.15*	1.8	-4.7	.	-0.9	80.8
Cc1c(-c2ccco2)[n+](=O)c2c(n1[O-])CCCCC2	-0.27	1.3	.	93.0	.	78.8
O=C(CSc1nnc(-c2cccs2)o1)OCc1ccccc1	0.09	-3.5	1.1	42.5*	2.0	90.1
O=C(NCCCc1ccccc1)c1ccncc1	-0.84	13.7	8.3	93.5	-2.4	-5.5*
CC(C)C(O)P(=O)(OCc1ccccc1)c1ccc(N(C)C)cc1 (stereo unspecified)	-1.21	-1.3	-0.1	93.5	-12.2	96.2
CC1C(=O)N(C)C(=O)c2nc[nH]c21 (stereo unspecified)	.	.	.	.	0.4	.
Cc1cc2nnc(SC(C)C#N)n2c2ccccc12 (stereo unspecified)	2.2	-1.6	6.4	.	-4.7	-27.7*
C=CCn1c(SCC(=O)OC)nc2sc3c(c2c1=O)CCN(C)C3	-7.36*	5.9	6.2	113.2	-9.2	144.5
CC(C)[C@@H]1NC(=O)[C@H](CCCCN)NC(=O)[C@@H](Cc2c[nH]c3ccccc23)NC(=O)[C@H](Cc2ccc(O)cc2)NC(=O)[C@H](C)N(C)C(=O)[C@H](Cc2ccccc2)NC1=O	.	.	.	.	-2.9	.
CCN(CC(=O)NCc1ccc(F)cc1)CC(O)COCc1cccc(OC)c1 (stereo unspecified)	0.56	7.9	5.4	.	-4.4	84.0
Cc1noc(C)c1CSCC(=O)OCC(=O)NC1CCCCC1	0.28	6.5	.	32.4*	.	98.3
O=C(CSc1ncnc2nc[nH]c12)N1CCOCC1	0.1	8.6	4.3	81.4	-2.3	79.0
CC(C)N1CCC2(CC1)N=C(c1ccc3c(c1)OCO3)CC(c1cc(Cl)ccc1O)N2 (stereo unspecified)	-0.18	0.9	-0.6	.	-0.7	-18.3*
CCn1c2ccccc2c2cc(C3C(C#N)=C(N)Oc4n[nH]c(COC)c43)ccc21 (stereo unspecified)	0.76	7.6	6.8	?	-13.9	-23.8*
COc1ccccc1CN(Cc1cc2cc(C)ccc2[nH]c1=O)Cc1nnnn1CC1CCCO1 (stereo unspecified)	1.93	7.8	3.0	37.1*	-2.9	89.1
COc1ccc(Cl)cc1NC(=O)CN1CCC(n2nnc3ccccc32)CC1	-0.77	7.3	6.4	77.0	-2.0	73.7
CCOC(=O)c1[nH]cnc1C(=O)O	-0.44	6.3	3.4	84.4	-0.2	106.8
CCOC(=O)c1c(C)[nH]c(C(=O)OC/C(O)=C(\C#N)c2nc3ccccc3[nH]2)c1C	0.69	2.8	0.7	.	-11.9	-3.7*
c1nc(N2CCOCC2)c2[nH]cnc2n1	-1.31	15.4	25.6*	111.7	11.7	86.2
CCOC(=O)NC(Nc1cc(C)ccn1)(C(F)(F)F)C(F)(F)F	-0.71	7.8	3.8	107.9	-10.8	105.9
O=C(CCCCn1c(=O)c2ccccc2n(CC(=O)Nc2ccc(F)cc2)c1=O)NCc1ccco1	-1.19	1.5	-1.3	80.1	0.8	77.6
Cc1noc(C(=O)Nc2ccc3c(c2)OCO3)c1Cl	-0.23	-7.8	1.0	.	60.3*	97.8
Cc1onc(-c2ccccc2)c1C(=O)N1CCN(C/C=C/c2ccccc2)CC1	-0.33	5.3	21.7*	.	-1.7	74.6
Cn1c(Cn2c(=O)sc3ccccc32)nnc1SCC(=O)NCCc1ccccc1	-0.1	-1.8	-0.9	.	0.1	75.2
CCOC(=O)c1sc2ncnc(N3CCN(c4ccc(OC)cc4)CC3)c2c1C	-0.44	14.3	5.2	76.4	2.5	91.2
SMILES	WNV NS2B-NS3 inh	PKA inh	ROCK2 blocker	SKBR3 24h inh	Hsp90 block	Her2 expr inh
Cc1cc(SCC(N)=O)nc(SCC(=O)c2ccccc2)n1	0.03	-1.7	-4.2	104.9	90.6*	99.0
COc1cc(NS(=O)(=O)c2ccc([N+](=O)[O-])cc2[N+](=O)[O-])c2ncccc2c1	.	.	.	.	26.0	.
CCCNCCCC(C)Nc1cc(OC)cc2c(C)ccnc12 (stereo unspecified)	.	.	.	.	-6.1	.
Nc1ccc2[nH]ncc2c1	-0.26	0.3	32.3*	83.9	0.2	106.9
CCC(CC)NCCCNc1cc(OC)cc2cccnc12	.	.	.	.	9.6	.
COC(=O)c1ccc(CSc2nnc(NCc3ccccc3)s2)o1	-0.42	-3.7	0.1	.	-2.3	74.8
COC(=O)c1ccc2c(c1)NC(=O)C(N1CCCC1)S2 (stereo unspecified)	-0.61	7.5	.	.	-6.3	115.2
CCCCCn1c(CN2CCCCC2C)nc2c1c(=O)n(C)c(=O)n2C (stereo unspecified)	1.14	2.0	0.3	79.2	2.2	78.8
COCc1[nH]nc2c1C(c1ccc(OC)c(OC)c1)C(C#N)=C(N)O2 (stereo unspecified)	-0.79	10.8	5.5	133.9	-0.7	128.2
COc1ccc(N2CCN(c3ncnc4nc[nH]c34)CC2)cc1	1.68	15.9	24.1*	.	3.3	92.7
CCCCCn1c(CN2CCCCC2CC)nc2c1c(=O)n(C)c(=O)n2C (stereo unspecified)	1.91	-6.1	0.2	.	0.0	-16.7*
CCCCC(CC)Cn1c2nc3ccccc3nc2c2c(=N)oc(C)nc21 (stereo unspecified)	0.37	6.3	.	38.2*	-18.0	0.9*
Cc1ccccc1C(=O)Nc1ccc(Cl)cn1	-1.08	9.8	3.9	.	-3.0	75.8
COc1cc2c(cc1NC(=O)COC(=O)Cn1cnc3ccccc31)oc1ccccc12	-1.05	23.7*	0.5	.	-1.5	68.0
COc1ccccc1N(CC(=O)Nc1cccnc1)S(C)(=O)=O	-0.74	-0.2	4.2	99.8	0.2	104.4
O=C(CN1CCC(c2nc3ccccc3s2)CC1)NCc1cccs1	0.01	0.9	2.5	94.1	-4.2	-13.5*
CC(=O)Oc1cc2c(C(=O)NCCCN3CCOCC3)c(C)oc2c2ccccc12	0.22	-8.4	-5.1	87.7	93.8*	84.8
COc1ccc(CNc2nc3c(c(=O)n(Cc4ccc(F)cc4)c(=O)n3C)n2C)cc1	-1.17	5.0	-0.2	91.8	0.2	103.7
C=CCOC(=O)C1=C(C)Nc2nc3ccccc3n2C1c1ccncc1 (stereo unspecified)	-3.09*	4.0	0.0	94.1	1.2	96.4
Cc1cc2nc(NC3=NCN(Cc4ccc5c(c4)OCO5)CN3)nc(C)c2cc1C	1.34	4.4	-1.0	70.3	-7.4	-5.8*
COC(=O)c1sc2cnccc2c1N	1.6	16.6	42.4*	.	-0.4	158.7
Cc1occc1C(=O)NC(C)C(C)(C)C (stereo unspecified)	-0.26	4.6	5.9	105.0	80.0*	94.1
COC(=O)c1[nH]c2ccc(Br)cc2c1NC(=O)C(C)N1CCN(C2CCCCC2)CC1 (stereo unspecified)	0.35	0.6	3.2	84.9	-1.0	-4.8*
